Test results reported in PubChem BioAssay (NCATS).
Results filed as inconclusive are left out. Active and inactive are the calls of the source. Calls follow the shape of the dose curve; as a rule, active = well fitted cell-killing curve with a large enough effect; inconclusive = small, poorly fitted or top-dose-only effect, or effect the other way; inactive = no such curve, though single readings can be large or run the other way.

Assay: Quantitative High-Throughput drug screen in 47 multiple myeloma cell lines against the NCATS MIPE library collection: MMM1_PLB cell viability assay (AID 1918976); also: nearly all actives have a fitted effect of over 35% in size
Conditions: MMM1 myeloma cells viability, CellTiter-Glo, 48 h
Summary of the method: (§1)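 Plated at 500 cells per well, myeloma lines received MIPE 4.0 compounds by pin tool. Following 48 h culture at 37 °C, CellTiter-Glo luminescence gave viability relative to DMSO and media-only controls.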
Potency is read from the fitted curve at half-maximal effect.

Row | Compound | Potency
1 | COC[C@H]1OC(=O)c2coc3c2[C@@]1(C)C1=C(C3=O)C2CCC(=O)[C@@]2(C)C[C@H]1OC(C)=O (stereo not given in full) | 2640 nM (active)
2 | COC1(CS(=O)c2ccccc2)CCN(CCc2c[nH]c3ccc(F)cc23)CC1 (stereo not given) | 3720 nM (active)
3 | C[C@@H]1[C@@H](C(=O)C[C@H]2O[C@@H]3O[C@]4(C)CC[C@@H]5[C@H](C)CC[C@@H]([C@H]2C)[C@@]35OO4)O[C@@H]2O[C@]3(C)CC[C@H]4[C@H](C)CC[C@@H]1[C@@]24OO3 | 418 nM (active)

Assay: Quantitative High-Throughput drug screen in 47 multiple myeloma cell lines against the NCATS MIPE library collection: MOLP8_DSMZ cell viability assay (AID 1918977); also: nearly all actives have a fitted effect of over 45% in size;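 as to viability (% of control): 100% = DMSO-only wells and 0% = media-only wells without cells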
Conditions: MOLP8 myeloma viability, CellTiter-Glo ATP luminescence, 48 h; series mostly up to 45.8 µM; viability (% of control): at the top concentration
Summary of the method: as §1

Row | Compound | viability (% of control) | Potency
4 | CN(C)CCc1ccc(O)cc1 | 131% (inactive) | 
5 | CC1=C2C[C@@H]3[C@@H](CC=C4C[C@@H](O)CC[C@@]43C)[C@@H]2CC[C@]12O[C@H]1C[C@H](C)CN[C@H]1[C@H]2C | 91.1% (inactive) | 
6 | COc1ccc(C(CN(C)C)C2(O)CCCCC2)cc1 (stereo not given) | 76.9% (inactive) | 
7 | C[C@@H]1[C@@H](CC(C[C@H]2O[C@@H]3O[C@]4(C)CC[C@@H]5[C@H](C)CC[C@@H]([C@H]2C)[C@@]35OO4)C[S+](=O)([O-])c2ccc(COC(=O)N(C)C)cc2)O[C@@H]2O[C@]3(C)CC[C@H]4[C@H](C)CC[C@@H]1[C@@]24OO3 (stereo not given in full) |  | 187 nM (active)
8 | CCCC(C)(COC(N)=O)COC(=O)NC(C)C (stereo not given) | 95.6% (inactive) | 
9 | CN(C)[C@@H]1C(=O)C(C(N)=O)=C(O)[C@@]2(O)C(=O)C3=C(O)c4c(O)cccc4[C@@](C)(O)[C@H]3C[C@@H]12 | 95.2% (inactive) | 
10 | COc1ccc(C(=O)c2c(C)n(CCN3CCOCC3)c3ccccc23)cc1 | 95.5% (inactive) | 
11 | Cn1cc(C2=C(c3cn(C4CCN(Cc5ccccn5)CC4)c4ccccc34)C(=O)NC2=O)c2ccccc21 | 71.4% (inactive) | 
12 | Cn1c(CCCC(=O)O)nc2cc(N(CCCl)CCCl)ccc21 |  | 3320 nM (active)
13 | N[C@@H](Cc1ccc(N(CCCl)CCCl)cc1)C(=O)O |  | 5900 nM (active)
14 | CC(C)CC(N(C)C)C1(c2ccc(Cl)cc2)CCC1 (stereo not given) | 78.7% (inactive) | 
15 | COC[C@@H](NC(C)=O)C(=O)NCc1ccccc1 | 90.8% (inactive) | 
16 | COC[C@H]1OC(=O)c2coc3c2[C@@]1(C)C1=C(C3=O)C2CCC(=O)[C@@]2(C)C[C@H]1OC(C)=O (stereo not given in full) |  | 1320 nM (active)
17 | COC1(CS(=O)c2ccccc2)CCN(CCc2c[nH]c3ccc(F)cc23)CC1 (stereo not given) | 65.3% (inactive) | 
18 | O=P1(NCCCl)OCCCN1CCCl (stereo not given) | 60.1% (inactive) | 
19 | O=c1[nH]c2ccccc2n1CCCN1CCC(n2c(=O)[nH]c3cc(Cl)ccc32)CC1 | 121% (inactive) | 
20 | CNCC(O)c1ccc(O)cc1 (stereo not given) | 112% (inactive) | 
21 | C[C@@H]1[C@@H](C(=O)C[C@H]2O[C@@H]3O[C@]4(C)CC[C@@H]5[C@H](C)CC[C@@H]([C@H]2C)[C@@]35OO4)O[C@@H]2O[C@]3(C)CC[C@H]4[C@H](C)CC[C@@H]1[C@@]24OO3 |  | 526 nM (active)

Assay: Quantitative High-Throughput drug screen in 47 multiple myeloma cell lines against the NCATS MIPE library collection: OCIMY1_PLB cell viability assay (AID 1918979); also: nearly all actives have a fitted effect of over 35% in size;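 as to viability: 100% = DMSO-only wells and 0% = cell-free media-only wells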
Conditions: OCI-MY1 myeloma viability, CellTiter-Glo ATP, 48 h; series mostly up to 45.8 µM; viability: at the top concentration
Summary of the method: as §1

Row | Compound | viability | Potency
22 | COc1ccc2c(c1OC)CN1CCc3cc4c(cc3C1C2)OCO4 (stereo not given) | 94.3% (inactive) | 
23 | CNC(=O)N1N=C(c2ccc(N)cc2)c2cc3c(cc2CC1C)OCO3 (stereo not given) | 87.3% (inactive) | 
24 | CN(C)CCc1ccc(O)cc1 | 126% (inactive) | 
25 | C[C@@H]1O[C@@H](O[C@H]2C[C@@H](O)[C@]3(CO)[C@H]4[C@H](O)C[C@]5(C)[C@@H](C6=CC(=O)OC6)CC[C@]5(O)[C@@H]4CC[C@]3(O)C2)[C@H](O)[C@H](O)[C@H]1O |  | 20.9 nM (active)
26 | Cc1cccc(C)c1NC(=O)CN1CCCC1=O | 111% (inactive) | 
27 | CC1=C2C[C@@H]3[C@@H](CC=C4C[C@@H](O)CC[C@@]43C)[C@@H]2CC[C@]12O[C@H]1C[C@H](C)CN[C@H]1[C@H]2C | 95.4% (inactive) | 
28 | COc1ccc(C(CN(C)C)C2(O)CCCCC2)cc1 (stereo not given) | 112% (inactive) | 
29 | C[C@@H]1[C@@H](CC(C[C@H]2O[C@@H]3O[C@]4(C)CC[C@@H]5[C@H](C)CC[C@@H]([C@H]2C)[C@@]35OO4)C[S+](=O)([O-])c2ccc(COC(=O)N(C)C)cc2)O[C@@H]2O[C@]3(C)CC[C@H]4[C@H](C)CC[C@@H]1[C@@]24OO3 (stereo not given in full) |  | 187 nM (active)
30 | CCCC(C)(COC(N)=O)COC(=O)NC(C)C (stereo not given) | 112% (inactive) | 
31 | Cc1cc(SCc2sc(-c3ccc(C(F)(F)F)c(F)c3)nc2C)ccc1OCC(=O)O | 98.7% (inactive) | 
32 | Fc1ccc(C(OCCN2CCN(CCCc3ccccc3)CC2)c2ccc(F)cc2)cc1 |  | 26400 nM (active)
33 | COc1ccc(C(=O)c2c(C)n(CCN3CCOCC3)c3ccccc23)cc1 | 120% (inactive) | 
34 | O=C(O)C(=O)c1cn(Cc2ccccc2)c2ccc(-c3ccc(OC(F)(F)F)cc3)cc12 | 106% (inactive) | 
35 | O=C1CC[C@@]2(O)[C@H]3Cc4ccc(O)c5c4[C@@]2(CCN3CC2CC2)[C@H]1O5 | 114% (inactive) | 
36 | Cn1cc(C2=C(c3cn(C4CCN(Cc5ccccn5)CC4)c4ccccc34)C(=O)NC2=O)c2ccccc21 | 80.8% (inactive) | 
37 | N[C@@H](Cc1ccc(N(CCCl)CCCl)cc1)C(=O)O |  | 16600 nM (active)
38 | CC(C)CC(N(C)C)C1(c2ccc(Cl)cc2)CCC1 (stereo not given) | 113% (inactive) | 
39 | COC[C@@H](NC(C)=O)C(=O)NCc1ccccc1 | 128% (inactive) | 
40 | C#CCN(C)[C@H](C)Cc1ccccc1 | 103% (inactive) | 
41 | COC1(CS(=O)c2ccccc2)CCN(CCc2c[nH]c3ccc(F)cc23)CC1 (stereo not given) | 110% (inactive) | 
42 | O=c1[nH]c2ccccc2n1CCCN1CCC(n2c(=O)[nH]c3cc(Cl)ccc32)CC1 | 92% (inactive) | 
43 | CNC(=O)c1ccc(N2C(=S)N(c3ccc(C#N)c(C(F)(F)F)c3)C(=O)C23CCC3)cc1F | 94% (inactive) | 
44 | CNCC(O)c1ccc(O)cc1 (stereo not given) | 103% (inactive) | 
45 | CN1CCN(C(=O)O[C@H]2c3nccnc3C(=O)N2c2ccc(Cl)cn2)CC1 | 110% (inactive) | 
